Source: PubChem BioAssay (NCI)
About 83,000 compounds went through this panel and 20% of them were active in at least one assay; those are over-represented in the sample as a whole.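 A percent growth of 40 corresponds to 60% growth inhibition; 0 means no net growth; -100 means all cells died. Active threshold: below 10.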 A number with no mark means an inactive call. Active and inactive are the calls of the source.

What was measured:
Experiment in all cases: NCI-60 one-dose screen, 48 h (100 = growth as untreated, 0 = no growth, -100 = all killed)
Details in all cases: 10 µM unless noted
SR leukemia = tested on: SR leukemia
RPMI-8226 leukemia = tested on: RPMI-8226 leukemia
OVCAR-8 ovarian = tested on: OVCAR-8 ovarian
OVCAR-5 ovarian = tested on: OVCAR-5 ovarian
OVCAR-4 ovarian = tested on: OVCAR-4 ovarian
SK-OV-3 ovarian = tested on: SK-OV-3 ovarian
IGROV1 ovarian = tested on: IGROV1 ovarian
HS 578T breast = tested on: HS 578T breast
NCI/ADR-RES ovarian = tested on: NCI/ADR-RES ovarian
T-47D breast = tested on: T-47D breast
BT-549 breast = tested on: BT-549 breast
MDA-MB-435 melanoma = tested on: MDA-MB-435 melanoma
SW-620 colon = tested on: SW-620 colon
MCF7 breast = tested on: MCF7 breast
HCT-116 colon = tested on: HCT-116 colon
HCC-2998 colon = tested on: HCC-2998 colon
KM12 colon = tested on: KM12 colon

Compound	growth (SR leukemia)	growth (RPMI-8226 leukemia)	growth (OVCAR-8 ovarian)	growth (OVCAR-5 ovarian)	growth (OVCAR-4 ovarian)	growth (SK-OV-3 ovarian)	growth (IGROV1 ovarian)	growth (HS 578T breast)	growth (NCI/ADR-RES ovarian)	growth (T-47D breast)	growth (BT-549 breast)	growth (MDA-MB-435 melanoma)	growth (SW-620 colon)	growth (MCF7 breast)	growth (HCT-116 colon)	growth (HCC-2998 colon)	growth (KM12 colon)
CN1C(=O)/C(=C/C=C/c2ccco2)SC1=S	79.6%	64.4%	71.1%	87.5%	96.1%	98.9%	54.3%	98.1%	75.6%	63%	55.1%	95.8%	104%	24.2%	54.4%	99.2%	91.3%
COc1ccc(-c2nc3cc(Cl)c(Cl)cc3n2CC(=O)N=Nc2c(O)[nH]c3ccccc23)cc1	66.4%	62.5%	78.4%	63%	75.1%	100%	52.9%	53.4%	44.3%	57.8%	78.3%	68.8%	62.4%	45.7%	22.6%	66%	68.2%
O=C(NCCNc1cc(-c2cn(-c3ccccc3)nc2-c2cccc(O)c2)ccn1)Nc1ccc(Cl)c(C(F)(F)F)c1	65.5%	17.5%	74.1%	59.9%	73.5%	94.6%	69%	41.6%	49.8%	67.3%	98%	52.8%	46.8%	10.4%	50.6%	-77.7% (active)	37.9%
O=C(N/N=C\c1ccc(Cl)cc1)c1ccc2nc(-c3ccc(Br)cc3)[nH]c2c1	-8.2% (active)	-8.35% (active)	-14.4% (active)	36.8%	-44.1% (active)	79.1%	-43.6% (active)	15.6%	35.7%	0.0838% (active)	97.7%	3.54% (active)	-49.3% (active)	-33.2% (active)	-86.8% (active)	-42.5% (active)	-23.2% (active)
Cc1ccc(-c2cc3nc(C(Cl)Cl)nc(-c4ccccc4)n3n2)cc1	85.3%	82.5%	92.9%	103%	103%	97.9%	94.3%	109%	79.5%	90.4%	95.8%	91.5%	79.5%	64.1%	82.2%	65.3%	65.8%
Cc1cn(-c2cc(NC(=O)c3cncc(C#Cc4cnc5ccc(O[C@@H]6CCOC6)nn45)c3)cc(C(F)(F)F)c2)cn1	-35.6% (active)	-29.8% (active)	-49.7% (active)	0.672% (active)	-33.1% (active)	-22.3% (active)	-9.41% (active)	-25.1% (active)	40.4%	-28.6% (active)	-96% (active)	-83.1% (active)	6.01% (active)	-52% (active)	-95.7% (active)	-13.7% (active)	-21.5% (active)
CN1CCN(c2nc(-c3cnc4ccccc4n3)cc3ccccc23)CC1	1.45% (active)	56.7%	89.7%	91.1%	100%	92.1%	73.7%	85.6%	82.2%	68.9%	85.7%	27.1%	11.5%	54.9%	21.4%	-26.4% (active)	88.1%
C#C[C@]1(O)CC[C@H]2[C@@H]3CC=C4c5sc(Nc6nc(C)cc(OC)n6)nc5CC[C@]4(C)[C@H]3CC[C@@]21C	12.4%	-0.189% (active)	73.3%	78.8%	88.4%	47.5%	66%	-6.82% (active)	62.7%	59%	48%	34.7%	23.6%	8.47% (active)	42.7%	80.9%	46.1%
C=CCn1c(SCC(=O)Nc2cccc(C(=O)/C=C/c3ccccc3Cl)c2)nc2ccccc2c1=O	14%	1.65% (active)	92%	95.1%	87.7%	119%	92%	89.6%	90.4%	74.5%	99.7%	–	67.2%	24.4%	-86.9% (active)	100%	80.2%
CCN1C(=O)N(CC)C2SC(N/N=C/c3ccc(F)cc3)=NC21 (configuration not stated)	19.4%	19.6%	2.03% (active)	48.4%	67.2%	36.6%	25.1%	11.9%	0.946% (active)	64.8%	-28.4% (active)	–	20.8%	17.5%	13.7%	14.1%	11.1%
CC(C)c1nn(-c2ccccc2)c(N2CCCCC2)c1/C=N/NC(N)=S	88.8%	78.2%	97.1%	98.7%	72.4%	106%	83.9%	103%	86.9%	66.8%	85.2%	–	101%	75.7%	79.1%	105%	103%
CCCCSc1nnc(-c2ccc(-c3ccc(Cl)cc3)nc2C)o1	95.5%	103%	109%	101%	102%	111%	99.1%	105%	99.8%	92.8%	–	102%	101%	85.8%	98%	100%	103%
CSc1nccc(-c2c(-c3ccc(F)c(OCc4ccc(F)cc4)c3)nc3sccn23)n1	73.4%	53.2%	84.4%	95.4%	61.8%	71.4%	55.8%	88.2%	73.6%	65.9%	71.3%	59.7%	48.9%	65%	51.3%	93.4%	80.1%
CCOC(=O)c1c(Nc2ccccc2)nn2c(-c3ccc(Br)cc3)ccnc12	70.7%	95.8%	69.2%	80.4%	53.5%	59.2%	71%	–	59.8%	41.3%	104%	80.3%	78.4%	80.9%	42.5%	87.1%	78.3%
C/C(=C(/c1ccc(O)cc1)c1ccc(OCCN(C)C)cc1)c1ccc(Cl)cc1	-3.2% (active)	-8.72% (active)	62.1%	66.6%	66.9%	83%	58.1%	–	61.8%	30.9%	73.7%	28.1%	-32.9% (active)	15.7%	25.6%	7.02% (active)	44.8%
COc1cc(/C=C/C(=O)c2ccc(N3CCN(C)CC3)cc2)ccc1F	28.3%	28.4%	88.9%	81.6%	75.9%	99.3%	56.6%	104%	82.8%	44.4%	–	54.7%	33%	24.9%	27.8%	73%	36.7%
Clc1ccc(-c2csc(Nc3cccc(Nc4csc(-c5ccc(Cl)cc5)n4)c3)n2)cc1	96.8%	86.3%	87.3%	77.5%	76.5%	79.3%	50.6%	73.4%	79.5%	26.8%	112%	88.6%	86.6%	60.7%	67.2%	–	67.6%
COc1cc(O)c2c(c1)/C=C/C[C@H](O)[C@H](O)C(=O)/C=C\C[C@H](C)OC2=O	-6.77% (active)	-4.42% (active)	19.9%	8.3% (active)	18.9%	75.4%	9.18% (active)	-26.4% (active)	8.99% (active)	-1.9% (active)	-29.2% (active)	-15.4% (active)	-9.76% (active)	0.782% (active)	–	-41.9% (active)	19.1%
